Assay results as given in the antibiotic and cytotoxicity screens of Wong et al. (2023).
Out of some 39,000 compounds screened, about 3,300 (8.5%) were called active. The sample holds actives, similar compounds and a random draw of the others, so the mix is not that of the screen.

tested on: HepG2; assay: cytotoxicity call (relative viability < 0.9); conditions: 10 µM

SMILES	cytotoxicity call
C[C@H]1CN([C@@H](C)CO)C(=O)c2ccccc2-c2ccccc2CO[C@H]1CN(C)Cc1ccc(-c2ccccc2)cc1	inactive
COc1ccc(NC(=O)Nc2ccc3c(c2)CC(=O)N([C@@H](C)CO)C[C@H](C)[C@@H](CN(C)Cc2ccc(Cl)c(Cl)c2)O3)cc1	active
C[C@H]1CCCCO[C@@H](CN(C)Cc2ccc(Cl)c(Cl)c2)[C@@H](C)CN([C@@H](C)CO)C(=O)c2cc(NC(=O)Nc3ccc(C(F)(F)F)cc3)ccc2O1	inactive
O=C(CCCCCCC(=O)NO)NO	inactive
Cc1ccc(S(=O)(=O)N(C)C[C@@H]2Oc3ccc(NC(=O)CCN4CCOCC4)cc3CC(=O)N([C@H](C)CO)C[C@@H]2C)cc1	inactive
C[C@@H]1CN([C@H](C)CO)C(=O)CCCn2nncc2CO[C@H]1CN(C)S(=O)(=O)c1cn(C)cn1	inactive
C[C@@H]1CN([C@@H](C)CO)S(=O)(=O)c2ccc(C#Cc3ccccc3F)cc2O[C@@H]1CN(C)CC1CC1	inactive
Cc1ccc(S(=O)(=O)N(C)C[C@@H]2OCCCC[C@@H](C)Oc3ccc(NS(=O)(=O)c4ccc(F)cc4)cc3C(=O)N([C@H](C)CO)C[C@H]2C)cc1	active
C[C@@H]1CCCCO[C@H](CN(C)Cc2ccc(C(=O)Nc3ccccc3N)cc2)[C@@H](C)CN([C@H](C)CO)C(=O)c2cc(NS(=O)(=O)c3ccccc3)ccc2O1	inactive
CN1C(=O)c2cc(NS(=O)(=O)c3cccc(F)c3)ccc2OC[C@H]2O[C@H](CC(=O)NCCN3CCCCC3)CC[C@H]21	inactive
C[C@@H]1CN([C@H](C)CO)C(=O)c2cc(NS(=O)(=O)c3cn(C)cn3)ccc2O[C@@H]1CN(C)S(C)(=O)=O	inactive
COc1ccc(NC(=O)Nc2ccc3c(c2)C(=O)N([C@@H](C)CO)C[C@@H](C)[C@@H](CN(C)Cc2ccc(Cl)c(Cl)c2)OCCCC[C@@H](C)O3)cc1	active
C[C@H]1CCCCO[C@H](CN(C)C(=O)Nc2cccc3ccccc23)[C@@H](C)CN([C@@H](C)CO)C(=O)c2cc(NC(=O)Cc3ccccc3)ccc2O1	inactive
C[C@@H]1CCCCO[C@@H](CN(C)Cc2ccc3c(c2)OCO3)[C@H](C)CN([C@H](C)CO)C(=O)c2cc(NC(=O)C3CCCCC3)ccc2O1	inactive
C[C@H](CO)N1C[C@H](C)[C@H](CN(C)S(=O)(=O)c2ccc(F)cc2)Oc2ccc(NC(=O)Nc3cccc4ccccc34)cc2CC1=O	active
COc1ccc(NC(=O)Nc2ccc3c(c2)C(=O)N([C@H](C)CO)C[C@@H](C)[C@H](CN(C)C(=O)Nc2ccccc2)OCCCC[C@@H](C)O3)cc1	inactive
C[C@@H]1CN([C@H](C)CO)C(=O)c2cc(NC(=O)CCC(F)(F)F)ccc2O[C@@H](C)CCCCO[C@H]1CN(C)Cc1ccncc1	inactive
O=C1CN(S(=O)(=O)Cc2ccccc2)C[C@@H]2[C@H](c3ccc(C#Cc4cccc(F)c4)cc3)[C@H](CO)N12	active
Cc1ccc(S(=O)(=O)N(C)C[C@H]2Oc3ccc(NS(C)(=O)=O)cc3CC(=O)N([C@H](C)CO)C[C@@H]2C)cc1	inactive
CCCN(C)C[C@H]1OCCCC[C@H](C)Oc2ccc(NS(=O)(=O)c3ccc(Cl)cc3)cc2C(=O)N([C@H](C)CO)C[C@H]1C	inactive
C[C@@H](O)[C@@H](Nc1ncnc2ccccc12)C(=O)O	inactive
C[C@@H]1CN([C@H](C)CO)C(=O)c2cc(NC(=O)Nc3ccc(F)cc3)ccc2O[C@@H]1CN(C)CC1CCCCC1	inactive

SMILES	cytotoxicity call
C[C@H](CO)N1C[C@H](C)[C@@H](CN(C)CC2CCCCC2)OCc2ccccc2-c2c(n(C)c3ccccc23)C1=O	inactive
C[C@@H]1CCCCO[C@@H](CN(C)CC2CC2)[C@@H](C)CN([C@H](C)CO)C(=O)c2cc(NC(=O)CCC(F)(F)F)ccc2O1	inactive
CN(C)CC#Cc1ccc([C@@H]2[C@@H](CO)N3C(=O)CN(C(=O)CN(C)C)C[C@@H]23)cc1	inactive
CO[C@@H]1CN(C)C(=O)c2ccc(NS(C)(=O)=O)cc2OC[C@H](C)N(C(=O)C2CCCCC2)C[C@H]1C	inactive
C[C@@H]1CCCCO[C@H](CN(C)S(=O)(=O)c2ccccc2)[C@@H](C)CN([C@@H](C)CO)C(=O)c2cc(NS(C)(=O)=O)ccc2O1	inactive
C[C@@H]1CN([C@@H](C)CO)C(=O)c2cc(NC(=O)Nc3ccc(F)cc3)ccc2O[C@@H]1CN(C)S(C)(=O)=O	inactive
C[C@@H]1CN([C@H](C)CO)C(=O)c2cccc(NC(=O)C3CCCCC3)c2O[C@@H]1CN(C)S(=O)(=O)c1cn(C)cn1	inactive
Cc1ccc(S(=O)(=O)N(C)C[C@@H]2OCCCC[C@@H](C)Oc3ccc(NC(=O)Nc4ccccc4)cc3C(=O)N([C@@H](C)CO)C[C@@H]2C)cc1	inactive
CNCCCN1c2ccccc2CCc2ccccc21.Cl	active
O=c1c2ccccc2oc2ccc(O)cc12	inactive
COc1ccc(CN(C)C[C@@H]2OCCCC[C@H](C)Oc3ccc(NC(=O)Nc4ccc(OC)cc4)cc3C(=O)N([C@H](C)CO)C[C@@H]2C)cc1	inactive
C[C@@H]1CCCCO[C@H](CN(C)S(=O)(=O)c2ccccc2)[C@H](C)CN([C@H](C)CO)C(=O)c2cc(NS(=O)(=O)c3ccc(Cl)cc3)ccc2O1	inactive
C[C@H](CO)N1C[C@H](C)[C@@H](CN(C)C(=O)Nc2ccc(C(F)(F)F)cc2)Oc2ccc(NC(=O)Nc3ccc(F)cc3)cc2C1=O	active
CCCC(=O)Nc1ccc(OCC(O)CNC(C)C)c(C(C)=O)c1.Cl (stereo not given)	inactive
C[C@@H]1CN([C@@H](C)CO)S(=O)(=O)c2ccc(C#Cc3cccnc3)cc2O[C@H]1CN(C)C(=O)Nc1ccc2c(c1)OCO2	inactive
C[C@H](CO)N1C[C@H](C)[C@@H](CN(C)C(=O)Nc2cccc3ccccc23)OCCCC[C@H](C)Oc2ccc(NS(=O)(=O)c3ccccc3)cc2C1=O	inactive
Cc1ccc(-c2ccc3c(c2)O[C@H](CN(C)C(=O)NC(C)C)[C@H](C)CN([C@@H](C)CO)S3(=O)=O)cc1	inactive
C[C@@H]1CCCCO[C@H](CN(C)C(=O)Nc2ccc(F)cc2)[C@@H](C)CN([C@@H](C)CO)C(=O)c2cc(NC(=O)Cc3ccccc3)ccc2O1	inactive
CN(C)CCCC[C@@H]1NC(=O)[C@H]2C[C@@H](C(=O)NCCCCCNC(=O)CS)[C@@H](c3ccc(O)cc3)N2C1=O	inactive
C[C@H](CO)N1C[C@H](C)[C@@H](CN(C)C(=O)Nc2ccc(C(F)(F)F)cc2)OCCCC[C@H](C)Oc2ccc(NC(=O)CCC(F)(F)F)cc2C1=O	active
C[C@@H]1CCCCO[C@H](CN(C)C(=O)Nc2ccc(F)cc2)[C@H](C)CN([C@@H](C)CO)C(=O)c2cc(NC(=O)c3ccncc3)ccc2O1	inactive
C[C@H](CO)N1C[C@H](C)[C@@H](CN(C)S(=O)(=O)c2cn(C)cn2)Oc2ncc(C3=CCCC3)cc2C1=O	inactive

SMILES	cytotoxicity call
COc1ccc(S(=O)(=O)Nc2ccc3c(c2)C(=O)N([C@@H](C)CO)C[C@@H](C)[C@H](CN(C)Cc2ccc(Oc4ccccc4)cc2)O3)cc1	active
Cc1cn(CCC#N)c2ccccc12	inactive
Cc1noc(C)c1S(=O)(=O)N(C)C[C@H]1Oc2ccc(NC(=O)Cn3cnnn3)cc2C(=O)N([C@H](C)CO)C[C@H]1C	inactive
C[C@@H]1CN([C@H](C)CO)C(=O)c2cc(NC(=O)C3CCCCC3)ccc2O[C@@H](C)CCCCO[C@@H]1CN(C)Cc1ccc(C(F)(F)F)cc1	inactive
CC(OC1OCCN(C(C)c2nc(=O)[nH][nH]2)C1c1ccc(F)cc1)c1cc(C(F)(F)F)cc(C(F)(F)F)c1 (stereo not given)	active
C[C@@H]1CN([C@H](C)CO)C(=O)c2cc(NC(=O)C3CCCCC3)ccc2O[C@H]1CN(C)Cc1ccc(-c2ccccc2)cc1	inactive
COc1cccc(NC(=O)N2C[C@@H](O)COC[C@@H]3O[C@H](CC(=O)NCCCN4CCOCC4)CC[C@H]32)c1	inactive
CC(C)NC(=O)N(C)C[C@H]1Oc2c(NC(=O)NC3CCCCC3)cccc2C(=O)N([C@H](C)CO)C[C@H]1C	inactive
C[C@@H]1CN([C@H](C)CO)C(=O)Cc2cc(NC(=O)Nc3ccc(F)cc3)ccc2O[C@@H]1CN(C)Cc1ccc(C(=O)Nc2ccccc2N)cc1	active
NC1=CC(=O)c2ccccc2C1=O	inactive
COc1ccc(S(=O)(=O)Nc2ccc3c(c2)CC(=O)N([C@H](C)CO)C[C@@H](C)[C@H](CN(C)CC2CC2)O3)cc1	inactive
CN(C)CC(=O)N[C@@H]1CC[C@H](CC(=O)O)O[C@@H]1CO	inactive
O=C(Cc1ccc(-c2ccccc2)cc1)Nc1c(C(=O)Nc2ccc3c(c2)OCCO3)oc2ccccc12	inactive
C[C@H](CO)N1C[C@H](C)[C@@H](CN(C)C(=O)Nc2ccc3c(c2)OCO3)Oc2ncc(-c3cncnc3)cc2C1=O	active
C[C@H]1CN([C@@H](C)CO)C(=O)c2cc(C#CC3CCCCC3)cnc2O[C@H]1CN(C)C(=O)Cc1ccccn1	inactive
CO[C@H]1O[C@H](CO)[C@@H](OC(=O)Nc2ccccc2-c2ccccc2)[C@H](OC(=O)Nc2ccccc2-c2ccccc2)[C@@H]1OC(=O)Nc1ccccc1-c1ccccc1	inactive
C=CCC[C@H](Cc1ccc(F)cc1)C(=O)OC[C@@H](NC(=O)[C@@H](CC=C)CC(=O)N[C@@H](CO)Cc1ccccc1)C(C)(C)C	active
C[C@@]1(O)N(CC(=O)O)C(=O)OC12CCCCC2	inactive
CCOC(=O)CCCCCC(=O)Nc1ccc2c(c1)C(=O)N([C@@H](C)CO)C[C@H](C)[C@H](CN(C)S(C)(=O)=O)O2	inactive
C[C@@H]1CN([C@@H](C)CO)C(=O)c2cccc(NC(=O)CCCCCC(=O)Nc3ccccc3N)c2O[C@H]1CN(C)Cc1ccc(Cl)c(Cl)c1	inactive
